# Source: PubChem BioAssay (National Center for Advancing Translational Sciences (NCATS))
# Sampled rows, rich in hits. Any-hit rate of the full collection: about 2.6%.
# Cruzain inh noDet = qHTS Assay for Promiscuous and Specific Inhibitors of Cruzain (without detergent); Cruzipain (Trypanosoma cruzi), P25779; purified cruzain, Z-FR-AMC fluorescence, no detergent; Potency, µM, without a hit: max response, negative = inhibition, usual class: inhibitors; 200,000 tested, 2.3% active; AID 1476, 2009;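 also: plate controls were enzyme without inhibitor for no effect and buffer without enzyme for full effect; nearly all actives have a fitted effect of over 40% in size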
# Target sequence (P25779 123-467 limits assumed): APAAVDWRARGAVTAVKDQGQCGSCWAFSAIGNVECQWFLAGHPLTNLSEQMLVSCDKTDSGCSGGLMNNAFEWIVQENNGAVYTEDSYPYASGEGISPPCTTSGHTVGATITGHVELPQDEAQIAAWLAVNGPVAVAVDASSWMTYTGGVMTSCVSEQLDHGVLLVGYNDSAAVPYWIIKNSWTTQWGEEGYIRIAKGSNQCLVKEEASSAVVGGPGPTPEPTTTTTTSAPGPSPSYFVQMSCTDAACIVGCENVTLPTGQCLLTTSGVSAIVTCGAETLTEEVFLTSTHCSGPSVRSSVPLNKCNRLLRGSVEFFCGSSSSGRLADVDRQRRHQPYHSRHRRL
#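 Detergent-free condition (0.00005% Triton X-100) in acetate buffer pH 5.5 with DTT. 1.5 nM enzyme and compound were pre-mixed 15 min, then 2 uM Z-FR-AMC substrate added; reaction progress from fluorescence change between first and third reads (60 s).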
# Cruzain inh Det = qHTS Assay for Promiscuous and Specific Inhibitors of Cruzain (with detergent); purified cruzain, Z-FR-AMC fluorescence, 0.01% Triton; Potency, µM, for the others: max response, negative = inhibition, hits mostly inhibitors; 200,000 tested, 0.43% active; AID 1478, 2009;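 also: plate controls were neutral wells for no effect and buffer without enzyme for full effect; nearly all actives have a fitted effect of over 40% in size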
#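 Purified cruzain (1.5 nM final) was preincubated with compounds for 15 min at room temperature in 100 mM sodium acetate pH 5.5, 5 mM DTT, 0.01% Triton X-100. Reaction started with 2 uM Z-FR-AMC; AMC fluorescence change over 60 s gave activity.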
# * hit, by the source's call; ? = inconclusive; ! = not confirmed by another sample. Calls follow the shape of the dose curve; as a rule, active = well fitted curve in the direction sought with a large enough effect; inconclusive = small, poorly fitted or top-dose-only effect, or another doubt; inactive = no such curve, though single readings can be large; an effect the other way counts as inactive or inconclusive. Potency is read from the fitted curve at half-maximal effect.
SMILES,Cruzain inh noDet,Cruzain inh Det
COc1ccc(/C=N/N(C(C)=O)c2nc(-c3ccc(C)cc3)cs2)cc1,-3%,-1%
O=C(Nc1ccc(O)c(-c2nc3ccccc3o2)c1)C1(c2ccc(Br)cc2)CCCC1,5µM*,0%
O=C(Nc1nc(-c2ccccc2)c(C(=O)c2ccccc2)s1)c1ccc(S(=O)(=O)N2CCCC2)cc1,25µM*,-2%
Cc1[nH]c2c(ccc3ccccc32)c1C1C(CCN)C1(C)C (configuration not stated),10µM*,-2%
O=C(COc1ccccc1)Nc1ccc2c(c1)Cc1cc(NC(=O)COc3ccccc3)ccc1-2,2.5µM*,4%
COc1cc([C@H]2c3cc4c(cc3[C@@H](O[C@H]3O[C@H]5CO[C@@H](C)O[C@H]5[C@@H](O)[C@@H]3O)[C@@H]3COC(=O)[C@H]23)OCO4)cc(OC)c1O,-7%,1%
COc1ccc(/C=C2\SC(=S)N(CC(=O)Nc3nnc(C)s3)C2=O)cc1,16µM*,-14%
O=c1cc(-c2ccccc2)nc(SCc2nc(-c3ccccc3Cl)no2)[nH]1,?,3%
Cc1ccc(S(=O)(=O)C(CNC(=O)C(=O)NCCc2ccccc2)c2cccs2)cc1 (configuration not stated),17%,2%
Cc1ccc(NC(=O)c2ccc(OC(=O)CCN3C(=O)c4ccccc4C3=O)cc2)cc1,?,2%
O=C(/C=C\Nc1cccc(F)c1)c1ccc2c(c1)OCO2,25µM*,2%
CCC(C)n1c(=O)c2sccc2n2c(CCCC(=O)N3CCN(c4ccccc4)CC3)nnc12 (configuration not stated),?,0%
COc1cccc(/C=C2\N=C(c3c(-c4ccccc4)noc3C)OC2=O)c1OC,9%,-7%
Cc1cc(C)cc(OCC(=O)Nc2ccc(-c3nc4ccccc4o3)cc2)c1,1%,-2%
O=C(CN1CCCC(O)C1)N1c2ccccc2Sc2ccc(C(F)(F)F)cc21 (configuration not stated),-2%,3%
CC(C)OC(=O)c1c(NC(=O)C2c3ccccc3Oc3ccccc32)sc2c1CCCC2,6.3µM*,-7%
O=C(Nc1ccc(F)c(Cl)c1)N1CCN2CCCCC2C1 (configuration not stated),8%,-1%
CC(O)C#C[Si](C)(C)c1ccccc1 (configuration not stated),-7%,1%
COc1ccc(Cl)cc1NC(=O)Cn1cccc1,2%,0%
CCc1nc(-c2cc(S(=O)(=O)N3CCN(c4ccc(F)cc4)CC3)ccc2OC)no1,?,-8%
O=C1CN(C(=O)CSc2nnc(-c3ccccc3)n2Cc2ccc3c(c2)OCO3)c2ccccc2N1,13µM*,28µM*
Cc1c(C)n(Cc2ccccc2)c2ccc(C(=O)NCCc3ccccc3Cl)cc12,25µM*,2%
CCNc1nc(SC)nc(N(C#N)CC(=O)OC)n1,13µM*,14µM*
COc1ccccc1-c1nccc(Nc2ccc(F)cc2)n1,1%,-8%
O=C(CNc1cccc2ccccc12)N/N=C/C(Br)=C/c1ccccc1,-26%,-7%
SMILES,Cruzain inh noDet,Cruzain inh Det
O=C(NCCc1ccc(Cl)cc1)c1ccc2c(c1)N(Cc1ccccc1F)C(=O)c1ccccc1S2(=O)=O,?,1%
O=C(N/N=C/c1cn(-c2ccccc2)nc1-c1ccc(F)cc1)c1ccc2c(c1)OCO2,?,3%
Cc1cccc(C(=O)Nc2ccccc2OCc2cc(=O)n3ccccc3n2)c1,-2%,5%
CCNC(=O)CC1C(=O)N(c2ccc(F)cc2)C(=O)N1CCOC (configuration not stated),2%,0%
Cc1sc2nc(SCc3nc(-c4ccccc4)no3)n(-c3ccccc3)c(=O)c2c1C,25µM*,-3%
Cc1c(Cl)cccc1NC(=O)Nc1c[nH]c(=O)[nH]c1=O,20µM*,2%
Cc1onc(-c2c(F)cccc2Cl)c1C(=O)Nc1sc2c(c1C#N)CCC(C(C)(C)C)C2 (configuration not stated),10µM*,-4%
CN(C)c1ncc2nc(-c3ccccc3)c(=O)n(Cc3ccc(F)cc3)c2n1,6%,-1%
OCc1ccc(-c2ccc(-c3ccc(CO)s3)o2)s1,?,-20%
Cc1ccc(O)c(/C=N/NC(=O)C2=NNC(c3ccccc3)(c3ccccc3)C2)c1,13µM*,-15%
CC[C@H]1C(c2cccc(Cl)c2)=NN(c2ccccc2)[C@@H]1CO,-11%,1%
C/C(=N\NC(=O)CNc1cccc(C)c1)c1ccc(Br)s1,-12%,-11%
S=c1ccss1,-12%,-2%
COC(=O)c1ccccc1NC(=O)C1(c2cccs2)CCOCC1,-5%,-5%
COC(=O)c1ccccc1NC(=O)CSc1nc2nc(C)cc(C)n2n1,7%,-1%
